# Test results as given in paper PMC7862700, “An all-to-all approach to the identification of sequence-specific readers for epigenetic DNA modifications on cytosine”.
# Columns and labels:
# Experiment in all cases: DAPPL (digital affinity profiling via proximity ligation, sequencing); 10 mM Tris-HCl pH 7.5, 50 mM NaCl, 1 mM DTT, 4% glycerol, room temperature, 30 min; GST-TFs on glutathione beads, 16-mer random dsDNA library, 0.1% formaldehyde crosslink after washing; high values mean tight binding
# FLI1 = target: T1, FLI1 (Homo sapiens, UniProt Q01543 1-452); conditions: protein: recombinant; tags: N-terminal GST; dsDNA, one strand shown
# T1 sequence: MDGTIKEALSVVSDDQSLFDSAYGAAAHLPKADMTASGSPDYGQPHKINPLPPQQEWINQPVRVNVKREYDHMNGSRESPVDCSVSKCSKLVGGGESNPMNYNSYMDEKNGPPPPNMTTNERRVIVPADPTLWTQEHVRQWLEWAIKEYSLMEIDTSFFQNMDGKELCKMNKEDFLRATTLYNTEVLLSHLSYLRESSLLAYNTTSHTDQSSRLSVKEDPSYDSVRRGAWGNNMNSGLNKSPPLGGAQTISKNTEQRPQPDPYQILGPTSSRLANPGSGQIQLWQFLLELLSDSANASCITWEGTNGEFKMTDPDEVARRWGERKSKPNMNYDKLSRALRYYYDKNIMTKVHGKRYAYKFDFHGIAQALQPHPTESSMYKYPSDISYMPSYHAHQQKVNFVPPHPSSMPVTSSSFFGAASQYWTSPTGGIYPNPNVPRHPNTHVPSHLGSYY
# Summary of the method: (§1)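 Beads coated with glutathione captured GST-fused human transcription factors that had been expressed in yeast, and the factors were then given DNA barcodes and pooled with a tag-only sample. The pools were incubated with 200 nmole of a random double-stranded 16-mer DNA library in Tris/NaCl/DTT/glycerol buffer for 30 min at room temperature, washed, crosslinked with 0.1% formaldehyde and proximity-ligated with BsaI/T4 ligase at 37 °C for 1 h. PCR amplification and Illumina NextSeq500 sequencing came last. Binding signal is each hexamer's read frequency for a factor divided by its frequency for the tag-only sample.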
# ELK1 = target: T2, ELK1 (Homo sapiens, UniProt P19419 1-428); conditions: protein: recombinant; tags: N-terminal GST; dsDNA, one strand shown
# T2 sequence: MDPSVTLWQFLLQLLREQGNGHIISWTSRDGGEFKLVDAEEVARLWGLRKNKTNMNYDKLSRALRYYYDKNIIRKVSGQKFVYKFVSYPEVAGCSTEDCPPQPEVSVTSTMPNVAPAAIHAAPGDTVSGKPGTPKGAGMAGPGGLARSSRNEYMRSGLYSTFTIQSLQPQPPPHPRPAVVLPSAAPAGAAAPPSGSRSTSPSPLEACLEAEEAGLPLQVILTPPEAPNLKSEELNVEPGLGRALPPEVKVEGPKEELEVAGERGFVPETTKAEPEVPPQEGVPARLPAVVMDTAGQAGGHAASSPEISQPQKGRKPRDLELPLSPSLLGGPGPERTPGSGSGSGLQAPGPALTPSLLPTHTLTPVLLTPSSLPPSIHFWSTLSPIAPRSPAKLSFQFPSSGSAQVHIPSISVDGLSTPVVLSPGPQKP
# Summary of the method: as §1
# GABPA = target: T3, GABPA (Homo sapiens, UniProt Q06546 1-454); conditions: protein: recombinant; tags: N-terminal GST; dsDNA, one strand shown
# T3 sequence: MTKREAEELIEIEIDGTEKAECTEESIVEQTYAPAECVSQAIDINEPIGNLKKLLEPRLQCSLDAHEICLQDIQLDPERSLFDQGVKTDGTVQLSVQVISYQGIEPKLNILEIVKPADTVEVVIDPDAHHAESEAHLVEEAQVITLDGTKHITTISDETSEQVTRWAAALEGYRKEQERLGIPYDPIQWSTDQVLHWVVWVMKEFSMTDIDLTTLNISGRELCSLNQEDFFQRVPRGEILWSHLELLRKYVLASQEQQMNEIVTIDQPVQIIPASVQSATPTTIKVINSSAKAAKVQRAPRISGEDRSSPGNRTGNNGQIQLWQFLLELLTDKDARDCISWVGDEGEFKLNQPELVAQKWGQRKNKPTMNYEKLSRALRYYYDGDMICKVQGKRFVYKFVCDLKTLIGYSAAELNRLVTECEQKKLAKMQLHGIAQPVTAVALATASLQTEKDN
# Summary of the method: as §1
# ERG = target: T4, ERG (Homo sapiens, UniProt P11308 1-479); conditions: protein: recombinant; tags: N-terminal GST; dsDNA, one strand shown
# T4 sequence: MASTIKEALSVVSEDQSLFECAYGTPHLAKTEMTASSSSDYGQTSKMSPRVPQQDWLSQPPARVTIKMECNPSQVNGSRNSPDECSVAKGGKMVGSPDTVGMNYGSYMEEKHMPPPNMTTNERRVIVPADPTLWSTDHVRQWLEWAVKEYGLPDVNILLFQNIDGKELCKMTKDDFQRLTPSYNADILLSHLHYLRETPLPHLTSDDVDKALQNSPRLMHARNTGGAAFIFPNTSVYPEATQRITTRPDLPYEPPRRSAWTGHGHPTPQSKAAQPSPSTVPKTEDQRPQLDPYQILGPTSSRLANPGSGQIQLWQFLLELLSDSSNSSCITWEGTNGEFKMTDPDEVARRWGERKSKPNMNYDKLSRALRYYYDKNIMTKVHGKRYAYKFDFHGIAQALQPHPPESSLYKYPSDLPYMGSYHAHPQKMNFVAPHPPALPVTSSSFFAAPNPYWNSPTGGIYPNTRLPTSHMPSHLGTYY
# Summary of the method: as §1
# ELF1 = ELF1 (Homo sapiens, UniProt P32519 1-619); conditions: protein: recombinant; tags: N-terminal GST; dsDNA, one strand shown
# Chain of ELF1 (P32519 whole entry): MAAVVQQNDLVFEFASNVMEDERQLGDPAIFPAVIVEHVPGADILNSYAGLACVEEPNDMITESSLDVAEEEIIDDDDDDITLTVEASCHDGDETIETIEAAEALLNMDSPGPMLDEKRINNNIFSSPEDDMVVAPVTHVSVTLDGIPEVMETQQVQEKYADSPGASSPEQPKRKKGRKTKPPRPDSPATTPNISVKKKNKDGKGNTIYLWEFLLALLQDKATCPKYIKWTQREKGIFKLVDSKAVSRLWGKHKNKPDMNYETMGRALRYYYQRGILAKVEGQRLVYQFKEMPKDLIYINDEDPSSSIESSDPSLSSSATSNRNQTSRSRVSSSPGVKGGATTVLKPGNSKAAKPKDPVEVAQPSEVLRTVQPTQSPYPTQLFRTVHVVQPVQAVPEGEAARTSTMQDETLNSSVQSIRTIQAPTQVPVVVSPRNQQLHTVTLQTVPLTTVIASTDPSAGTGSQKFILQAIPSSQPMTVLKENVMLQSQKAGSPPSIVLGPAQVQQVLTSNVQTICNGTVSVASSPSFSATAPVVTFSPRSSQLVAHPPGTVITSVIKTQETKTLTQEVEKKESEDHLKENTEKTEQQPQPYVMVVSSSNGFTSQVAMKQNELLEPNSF
# Summary of the method: as §1
# EHF = target: T5, EHF (Homo sapiens, UniProt Q9NZC4 1-300); conditions: protein: recombinant; tags: N-terminal GST; dsDNA, one strand shown
# T5 sequence: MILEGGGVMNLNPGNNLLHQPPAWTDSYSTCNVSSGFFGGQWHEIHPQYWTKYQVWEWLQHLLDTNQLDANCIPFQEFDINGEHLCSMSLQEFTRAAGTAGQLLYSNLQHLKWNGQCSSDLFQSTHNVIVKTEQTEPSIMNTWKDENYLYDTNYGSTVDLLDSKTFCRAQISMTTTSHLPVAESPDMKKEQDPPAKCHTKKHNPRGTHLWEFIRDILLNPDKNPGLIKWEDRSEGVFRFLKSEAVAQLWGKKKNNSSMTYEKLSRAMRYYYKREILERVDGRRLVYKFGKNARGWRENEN
# Summary of the method: as §1
# SPI1 = SPI1 (Homo sapiens, UniProt P17947 1-270); conditions: protein: recombinant; tags: N-terminal GST; dsDNA, one strand shown
# Summary of the method: as §1
# SPIB = SPIB (Homo sapiens, UniProt Q01892 1-262); conditions: protein: recombinant; tags: N-terminal GST; dsDNA, one strand shown
# Chain of SPIB (Q01892 whole entry): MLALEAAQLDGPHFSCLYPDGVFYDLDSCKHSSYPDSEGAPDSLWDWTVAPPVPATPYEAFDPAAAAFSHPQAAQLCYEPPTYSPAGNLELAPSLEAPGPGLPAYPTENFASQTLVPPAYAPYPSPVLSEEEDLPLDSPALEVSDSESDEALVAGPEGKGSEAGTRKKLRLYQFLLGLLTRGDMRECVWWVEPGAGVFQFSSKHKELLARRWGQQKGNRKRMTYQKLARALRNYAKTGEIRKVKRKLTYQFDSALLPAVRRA
# Summary of the method: as §1
# ELK3 = target: T6, ELK3 (Homo sapiens, UniProt P41970 1-407); conditions: protein: recombinant; tags: N-terminal GST; dsDNA, one strand shown
# T6 sequence: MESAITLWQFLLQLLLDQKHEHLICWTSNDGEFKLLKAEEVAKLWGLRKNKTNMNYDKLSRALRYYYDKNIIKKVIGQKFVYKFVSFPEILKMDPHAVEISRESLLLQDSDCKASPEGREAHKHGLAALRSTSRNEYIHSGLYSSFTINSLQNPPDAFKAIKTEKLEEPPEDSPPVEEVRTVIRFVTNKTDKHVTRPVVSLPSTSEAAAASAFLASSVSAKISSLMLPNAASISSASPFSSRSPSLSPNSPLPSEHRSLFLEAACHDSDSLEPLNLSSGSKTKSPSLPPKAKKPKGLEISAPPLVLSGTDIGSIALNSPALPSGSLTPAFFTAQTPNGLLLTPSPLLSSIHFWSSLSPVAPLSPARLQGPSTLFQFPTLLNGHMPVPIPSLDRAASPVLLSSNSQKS
# Summary of the method: as §1
# FEV = target: T7, FEV (Homo sapiens, UniProt Q99581 1-238); conditions: protein: recombinant; tags: N-terminal GST; dsDNA, one strand shown
# T7 sequence: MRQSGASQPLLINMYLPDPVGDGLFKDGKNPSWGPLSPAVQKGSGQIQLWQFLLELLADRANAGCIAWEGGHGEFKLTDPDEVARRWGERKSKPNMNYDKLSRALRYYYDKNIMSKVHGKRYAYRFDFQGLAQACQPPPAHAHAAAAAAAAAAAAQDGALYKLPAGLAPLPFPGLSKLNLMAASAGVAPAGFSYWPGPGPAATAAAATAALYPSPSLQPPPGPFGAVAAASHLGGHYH
# Summary of the method: as §1
# ETV5 = ETV5 (Homo sapiens, UniProt P41161 1-510); conditions: protein: recombinant; tags: N-terminal GST; dsDNA, one strand shown
# Chain of ETV5 (P41161 whole entry): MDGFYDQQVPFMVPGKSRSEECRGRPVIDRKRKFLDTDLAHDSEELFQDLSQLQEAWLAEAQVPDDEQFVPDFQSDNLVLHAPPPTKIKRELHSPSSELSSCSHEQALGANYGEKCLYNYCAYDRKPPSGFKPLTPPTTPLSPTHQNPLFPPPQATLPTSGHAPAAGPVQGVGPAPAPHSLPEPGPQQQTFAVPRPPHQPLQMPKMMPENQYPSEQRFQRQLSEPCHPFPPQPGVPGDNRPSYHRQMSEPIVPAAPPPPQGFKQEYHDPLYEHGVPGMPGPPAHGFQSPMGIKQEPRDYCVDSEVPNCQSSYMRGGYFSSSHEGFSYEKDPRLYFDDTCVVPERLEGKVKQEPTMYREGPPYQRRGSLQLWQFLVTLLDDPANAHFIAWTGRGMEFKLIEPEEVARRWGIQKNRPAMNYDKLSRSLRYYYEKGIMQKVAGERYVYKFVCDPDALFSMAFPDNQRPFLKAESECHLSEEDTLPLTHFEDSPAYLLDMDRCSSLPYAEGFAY
# Summary of the method: as §1
# HSF1 = HSF1 (Homo sapiens, UniProt Q00613 1-529); conditions: protein: recombinant; tags: N-terminal GST; chain copies: 3; dsDNA, one strand shown
# Chain of HSF1 (Q00613 whole entry): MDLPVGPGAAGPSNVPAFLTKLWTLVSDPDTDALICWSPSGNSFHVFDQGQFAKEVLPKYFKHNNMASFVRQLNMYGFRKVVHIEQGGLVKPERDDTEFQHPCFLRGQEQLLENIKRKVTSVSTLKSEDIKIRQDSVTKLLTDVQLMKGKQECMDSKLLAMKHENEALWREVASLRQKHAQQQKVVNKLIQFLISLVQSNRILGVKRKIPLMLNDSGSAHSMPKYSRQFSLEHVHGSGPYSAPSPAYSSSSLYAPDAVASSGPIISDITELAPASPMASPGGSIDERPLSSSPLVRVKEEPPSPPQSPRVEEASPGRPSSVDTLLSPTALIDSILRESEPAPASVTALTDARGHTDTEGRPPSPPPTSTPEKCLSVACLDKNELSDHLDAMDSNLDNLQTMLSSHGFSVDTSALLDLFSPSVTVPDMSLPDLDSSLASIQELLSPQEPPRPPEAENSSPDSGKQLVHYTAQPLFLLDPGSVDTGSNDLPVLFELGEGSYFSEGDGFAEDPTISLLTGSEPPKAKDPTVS
# Summary of the method: as §1
# SPIC = target: T8, SPIC (Homo sapiens, UniProt Q8N5J4 1-248); conditions: protein: recombinant; tags: N-terminal GST; dsDNA, one strand shown
# T8 sequence: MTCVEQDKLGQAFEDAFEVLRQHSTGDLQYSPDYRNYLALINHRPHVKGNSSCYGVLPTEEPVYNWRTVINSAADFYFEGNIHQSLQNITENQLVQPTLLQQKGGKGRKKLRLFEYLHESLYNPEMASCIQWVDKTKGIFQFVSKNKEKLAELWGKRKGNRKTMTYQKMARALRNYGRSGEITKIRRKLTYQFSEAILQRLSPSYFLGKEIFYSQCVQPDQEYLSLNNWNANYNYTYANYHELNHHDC
# Summary of the method: as §1
# ELF4 = ELF4 (Homo sapiens, UniProt Q99607 1-663); conditions: protein: recombinant; tags: N-terminal GST; dsDNA, one strand shown
# Chain of ELF4 (Q99607 whole entry): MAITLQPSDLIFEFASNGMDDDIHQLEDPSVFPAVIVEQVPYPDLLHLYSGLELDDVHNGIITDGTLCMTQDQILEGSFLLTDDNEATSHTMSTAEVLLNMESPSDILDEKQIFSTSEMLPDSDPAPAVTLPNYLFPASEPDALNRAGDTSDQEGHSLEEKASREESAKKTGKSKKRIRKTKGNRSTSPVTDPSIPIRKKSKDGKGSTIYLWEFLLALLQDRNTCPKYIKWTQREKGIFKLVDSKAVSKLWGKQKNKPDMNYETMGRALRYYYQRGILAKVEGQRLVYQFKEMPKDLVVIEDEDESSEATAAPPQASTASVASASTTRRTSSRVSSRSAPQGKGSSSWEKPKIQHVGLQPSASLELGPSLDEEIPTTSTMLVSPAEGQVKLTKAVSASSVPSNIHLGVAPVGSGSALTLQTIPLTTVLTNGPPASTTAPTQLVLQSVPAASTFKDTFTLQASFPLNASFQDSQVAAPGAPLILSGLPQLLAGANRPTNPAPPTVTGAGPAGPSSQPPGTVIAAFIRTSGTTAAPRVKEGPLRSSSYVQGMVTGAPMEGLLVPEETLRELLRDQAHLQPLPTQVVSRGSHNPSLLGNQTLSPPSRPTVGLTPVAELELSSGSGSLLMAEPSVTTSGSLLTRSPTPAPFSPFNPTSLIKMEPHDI
# Summary of the method: as §1
# ELK4 = target: T9, ELK4 (Homo sapiens, UniProt P28324-2 1-405); conditions: protein: recombinant; tags: N-terminal GST; dsDNA, one strand shown
# T9 sequence: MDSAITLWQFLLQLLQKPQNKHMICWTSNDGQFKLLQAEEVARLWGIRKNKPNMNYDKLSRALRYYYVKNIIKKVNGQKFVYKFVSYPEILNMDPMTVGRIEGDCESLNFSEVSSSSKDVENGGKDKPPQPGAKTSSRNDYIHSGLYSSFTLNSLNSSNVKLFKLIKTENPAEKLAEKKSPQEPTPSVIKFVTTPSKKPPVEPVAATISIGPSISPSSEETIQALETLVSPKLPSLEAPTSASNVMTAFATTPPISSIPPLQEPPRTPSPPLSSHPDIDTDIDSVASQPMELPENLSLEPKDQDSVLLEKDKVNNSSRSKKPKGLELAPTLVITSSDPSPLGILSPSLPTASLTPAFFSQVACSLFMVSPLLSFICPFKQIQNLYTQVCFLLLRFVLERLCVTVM
# Summary of the method: as §1
# ETV2 = target: T10, ETV2 (Homo sapiens, UniProt O00321 1-342); conditions: protein: recombinant; tags: N-terminal GST; dsDNA, one strand shown
# T10 sequence: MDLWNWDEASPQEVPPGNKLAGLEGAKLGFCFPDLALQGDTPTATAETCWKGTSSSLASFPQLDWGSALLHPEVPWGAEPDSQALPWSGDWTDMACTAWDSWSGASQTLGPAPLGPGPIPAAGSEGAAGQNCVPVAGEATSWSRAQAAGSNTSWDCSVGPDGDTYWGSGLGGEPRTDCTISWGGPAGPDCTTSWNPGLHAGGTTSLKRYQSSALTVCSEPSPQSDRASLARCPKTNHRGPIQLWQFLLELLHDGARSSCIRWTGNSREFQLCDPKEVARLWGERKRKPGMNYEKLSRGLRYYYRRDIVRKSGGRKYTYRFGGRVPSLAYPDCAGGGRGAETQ
# Summary of the method: as §1
# ELF3 = target: T11, ELF3 (Homo sapiens, UniProt P78545 1-371); conditions: protein: recombinant; tags: N-terminal GST; dsDNA, one strand shown
# T11 sequence: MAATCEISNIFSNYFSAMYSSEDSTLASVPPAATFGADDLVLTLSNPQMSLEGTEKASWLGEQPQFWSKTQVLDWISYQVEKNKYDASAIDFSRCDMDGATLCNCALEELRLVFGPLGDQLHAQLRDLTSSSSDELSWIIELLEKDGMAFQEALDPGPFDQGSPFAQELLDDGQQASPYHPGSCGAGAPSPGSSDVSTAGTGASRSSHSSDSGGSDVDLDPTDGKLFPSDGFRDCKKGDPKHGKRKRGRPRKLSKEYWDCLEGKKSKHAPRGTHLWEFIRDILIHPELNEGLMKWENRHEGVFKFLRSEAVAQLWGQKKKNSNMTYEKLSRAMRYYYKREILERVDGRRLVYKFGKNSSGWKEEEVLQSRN
# Summary of the method: as §1
# CRX = CRX (Homo sapiens, UniProt O43186 1-299); conditions: protein: recombinant; tags: N-terminal GST; dsDNA, one strand shown
# Chain of CRX (O43186 whole entry): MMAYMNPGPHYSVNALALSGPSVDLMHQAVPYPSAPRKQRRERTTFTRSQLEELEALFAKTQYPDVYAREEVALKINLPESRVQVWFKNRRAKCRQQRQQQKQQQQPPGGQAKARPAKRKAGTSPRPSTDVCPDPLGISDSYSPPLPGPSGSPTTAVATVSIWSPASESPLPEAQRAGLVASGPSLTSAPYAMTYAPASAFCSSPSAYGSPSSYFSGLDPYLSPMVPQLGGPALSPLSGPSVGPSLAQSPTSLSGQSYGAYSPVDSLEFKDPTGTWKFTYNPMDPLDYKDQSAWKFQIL
# Summary of the method: as §1
# ETV1 = ETV1 (Homo sapiens, UniProt P50549 1-477); conditions: protein: recombinant; tags: N-terminal GST; dsDNA, one strand shown
# Chain of ETV1 (P50549 whole entry): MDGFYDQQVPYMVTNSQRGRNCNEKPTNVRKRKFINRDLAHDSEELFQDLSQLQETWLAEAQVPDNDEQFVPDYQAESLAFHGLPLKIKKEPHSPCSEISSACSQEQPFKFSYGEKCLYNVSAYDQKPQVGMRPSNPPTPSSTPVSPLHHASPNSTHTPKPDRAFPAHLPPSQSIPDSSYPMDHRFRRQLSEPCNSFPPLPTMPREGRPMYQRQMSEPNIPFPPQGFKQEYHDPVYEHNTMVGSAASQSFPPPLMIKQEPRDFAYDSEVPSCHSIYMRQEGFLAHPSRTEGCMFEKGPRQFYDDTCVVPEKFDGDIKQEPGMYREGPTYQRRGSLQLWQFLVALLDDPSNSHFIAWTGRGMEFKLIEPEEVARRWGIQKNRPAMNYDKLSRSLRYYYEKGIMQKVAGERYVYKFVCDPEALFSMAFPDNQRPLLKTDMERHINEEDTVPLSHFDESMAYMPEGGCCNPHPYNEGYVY
# Summary of the method: as §1
sequence,measurement,setting,value
TGTCTA,binding signal,FLI1,"1.2 fold enrichment (6-mer frequency, TF over GST control)"
same,binding signal,ELK1,"1.15 fold enrichment (6-mer frequency, TF over GST control)"
same,binding signal,GABPA,"1.12 fold enrichment (6-mer frequency, TF over GST control)"
same,binding signal,ERG,"1.17 fold enrichment (6-mer frequency, TF over GST control)"
same,binding signal,ELF1,"1.15 fold enrichment (6-mer frequency, TF over GST control)"
same,binding signal,EHF,"1.12 fold enrichment (6-mer frequency, TF over GST control)"
same,binding signal,SPI1,"1.09 fold enrichment (6-mer frequency, TF over GST control)"
same,binding signal,SPIB,"1.02 fold enrichment (6-mer frequency, TF over GST control)"
same,binding signal,ELK3,"1.36 fold enrichment (6-mer frequency, TF over GST control)"
same,binding signal,FEV,"1.14 fold enrichment (6-mer frequency, TF over GST control)"
same,binding signal,ETV5,"1.24 fold enrichment (6-mer frequency, TF over GST control)"
same,binding signal,HSF1,"1.15 fold enrichment (6-mer frequency, TF over GST control)"
same,binding signal,SPIC,"1.35 fold enrichment (6-mer frequency, TF over GST control)"
same,binding signal,ELF4,"1.2 fold enrichment (6-mer frequency, TF over GST control)"
same,binding signal,ELK4,"1.06 fold enrichment (6-mer frequency, TF over GST control)"
same,binding signal,ETV2,"1.34 fold enrichment (6-mer frequency, TF over GST control)"
same,binding signal,ELF3,"1.06 fold enrichment (6-mer frequency, TF over GST control)"
same,binding signal,CRX,"1.05 fold enrichment (6-mer frequency, TF over GST control)"
same,binding signal,ETV1,"1.24 fold enrichment (6-mer frequency, TF over GST control)"
